Assay results reported in ChEMBL document CHEMBL3433997, “St. Jude Leishmania screening dataset” (2016).

Columns and labels:
Assay type in all cases: functional
[1] = target: Solute carrier family 2, facilitated glucose transporter member 1 (Homo sapiens) (UniProt P11166); assay: ST_JUDE_LEISH: Cytotoxicity at 2uM final concentration against transgenic Leishmania Mexicana promastigotes LmGLUT1 that are glucose transport deficient and complemented with the human glucose transporter GLUT1. Activity is measured by DNA content using SYBR green in vitro
Solute carrier family 2, facilitated glucose transporter member 1 (Homo sapiens), sequence (P11166 whole entry): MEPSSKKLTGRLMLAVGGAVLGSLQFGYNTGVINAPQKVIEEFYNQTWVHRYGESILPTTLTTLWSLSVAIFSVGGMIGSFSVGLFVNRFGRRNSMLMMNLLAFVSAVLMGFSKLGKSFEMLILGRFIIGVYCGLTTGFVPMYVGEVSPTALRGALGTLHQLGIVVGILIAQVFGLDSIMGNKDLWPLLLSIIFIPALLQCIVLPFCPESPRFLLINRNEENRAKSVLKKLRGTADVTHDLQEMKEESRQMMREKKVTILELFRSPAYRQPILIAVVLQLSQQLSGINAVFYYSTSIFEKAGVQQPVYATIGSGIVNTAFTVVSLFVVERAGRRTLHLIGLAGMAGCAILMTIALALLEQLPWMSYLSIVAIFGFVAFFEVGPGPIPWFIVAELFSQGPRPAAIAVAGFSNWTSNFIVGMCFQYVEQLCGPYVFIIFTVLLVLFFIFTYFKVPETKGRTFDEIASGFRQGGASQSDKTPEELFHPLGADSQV

[2] = target: Hexose transporter 1 (Plasmodium falciparum) (UniProt O97467); assay: ST_JUDE_LEISH: Cytotoxicity at 2uM final concentration against transgenic Leishmania Mexicana promastigotes LmPfHT that are glucose transport deficient and complemented with the Plasmodium falciparum hexose transporter. Activity is measured by DNA content using SYBR green in vitro
[3] = target: Glucose transporter (Leishmania mexicana) (UniProt O61059); assay: ST_JUDE_LEISH: Cytotoxicity at 2uM final concentration against transgenic Leishmania Mexicana promastigotes LmGT2 that are glucose transport deficient and complemented with the L. Mexicana glucose transporter 2. Activity is measured by DNA content using SYBR green in vitro

Work on `Cn1nc(-c2ccc(CNC3CCc4ccccc43)cc2)c2cnc(NCCN3CCCC3)nc21` (stereo not drawn) yielded an inhibition [1] of 2.93%, an inhibition [2] of 3.09% and an inhibition [3] of 0.03%.
Compound `CC(CCCCOCCc1ccccc1)NCC(O)c1cc(Cl)c(N)c(Cl)c1` (stereo not drawn) has an inhibition [1] of 2.66%, an inhibition [2] of 0.7% and an inhibition [3] of 2.18%.
`COc1ccc(CN2CCCC(Nc3ccc(F)c(F)c3)C2)c(O)c1` (stereo not drawn) gave an inhibition [1] of 2.58%, an inhibition [2] of 1.39% and an inhibition [3] of 3.1%.
`CCOC(=O)c1cncc(/C=C/c2cc(C)cnc2N)c1` showed an inhibition [1] of 5.82%, an inhibition [2] of 8.59% and an inhibition [3] of 8.04%.
Work on `Cc1cc2ncn(-c3nccc(NCc4ccc(F)cc4)n3)c2cc1C` yielded an inhibition [1] of -0.72%, an inhibition [2] of -1.37% and an inhibition [3] of -0.57%.
For `CC1CN(Cc2ccc(-c3ccc(-c4nc5ccccc5[nH]4)cc3)cc2)CC(C)O1` (stereo not drawn), the inhibition [1] was 6.34%, the inhibition [2] was 6.82% and the inhibition [3] was 4.66%.
`Nc1ncc(-c2ccccc2)cc1/C=C/c1cccnc1` gave an inhibition [1] of 0.64%, an inhibition [2] of -2.47% and an inhibition [3] of 0.23%.
In the case of `CCC1CN(S(=O)(=O)c2ccc3c(c2)NC(=O)CC(=O)N3)c2cc(Cl)ccc2O1` (stereo not drawn), the inhibition [1] was 2.65%, the inhibition [2] was 2.92% and the inhibition [3] was 3.29%.
For `COC(=O)c1cccc(CNCc2ccc(-c3ccc(-c4nc5cc(F)ccc5[nH]4)cc3)cc2)c1`, the inhibition [1] was 13%, the inhibition [2] was 6.26% and the inhibition [3] was 4.98%.
With `CS(=O)(=O)c1ccc(OCCCN(Cc2ccccc2C(F)(F)F)c2ccc(C#N)c(C(F)(F)F)c2)cc1` the inhibition [1] was 1.51%, the inhibition [2] was 3.33% and the inhibition [3] was 0.65%.
In the case of `CC(C)[C@H](NC(=O)NC1CCC(CCN2C3CCC2CC(OC(=O)C(CO)c2ccccc2)C3)CC1)C(O)(c1ccccc1)c1ccccc1` (stereo partly drawn), the inhibition [1] was 3.62%, the inhibition [2] was 3.92% and the inhibition [3] was 1.15%.
`COc1cc(F)c2nccc([C@@H](O)CN3CCC(NCc4nc5cccc(F)c5[nH]4)CC3)c2c1` gave an inhibition [1] of 6.27%, an inhibition [2] of 0.25% and an inhibition [3] of 3.66%.
For `CCCCn1c(C(C)Oc2ccc(Cl)cc2Cl)nc2cc(S(N)(=O)=O)ccc21` (stereo not drawn), the inhibition [1] was -0.86%, the inhibition [2] was -1.81% and the inhibition [3] was -1.84%.
`CN(C)CCNCc1ccc(-c2ccc3c(Nc4ccc(Cl)cc4F)ccnc3c2)o1` was tested, and the inhibition [1] was 1.23%, the inhibition [2] was 0.82% and the inhibition [3] was -1.76%.
`Cc1cn(CC(=O)Nc2cccc(-c3cccc(-c4nc5cc(C(F)(F)F)ccc5[nH]4)c3)c2)c(=O)[nH]c1=O` gave an inhibition [1] of 9.16%, an inhibition [2] of 8.95% and an inhibition [3] of 4.55%.
`Cc1ccc2c(=NN=Cc3ccc(N(C)C)cc3)cc(C)[nH]c2c1` was tested, and the inhibition [1] was 1.24%, the inhibition [2] was 2.71% and the inhibition [3] was -5.38%.
Work on `CC1CCCN(C(=O)c2cc(-c3ccccn3)nc3c(Cl)cccc23)C1` (stereo not drawn) yielded an inhibition [1] of 2.19%, an inhibition [2] of 1.26% and an inhibition [3] of 1.25%.
`CC(C)NC[C@@H](O)[C@H](Cc1ccccc1)NC(=O)c1cc2c3c(c1)c(C(C)C)cn3CCS(=O)(=O)N2C` was tested, and the inhibition [1] was 2.21%, the inhibition [2] was 2.85% and the inhibition [3] was 2.8%.
Compound `Cc1n[nH]c2ccc(-c3ccc4nccc(N5CCC(N)CC5)c4c3)cc12` has an inhibition [1] of -2.13%, an inhibition [2] of -0.1% and an inhibition [3] of -3.17%.
`O=C(/C=C/c1ccc(Cl)c(Cl)c1)N1CCC(CCN2CCC(c3c[nH]c4cc5c(cc34)OCO5)CC2)CC1` showed an inhibition [1] of 0.05%, an inhibition [2] of 0.01% and an inhibition [3] of -0.27%.
`CC(C)Cn1c(Sc2ccc(C#N)c([N+](=O)[O-])c2)nnc1-c1cccs1` gave an inhibition [1] of 1.53%, an inhibition [2] of 3.14% and an inhibition [3] of 0.24%.
`CCc1cc(-c2onc(C)c2-c2cc3ccccc3o2)c(O)cc1OC` showed an inhibition [1] of 1.25%, an inhibition [2] of -1.2% and an inhibition [3] of -0.24%.
`CN1CCN(CCCN(Cc2cccc(-c3cccc(CNC4CCCC4)c3)c2)C(=O)CCC2CCCC2)CC1` gave an inhibition [1] of -0.12%, an inhibition [2] of -0.45% and an inhibition [3] of 0.45%.
Compound `CCc1ccc(-c2nc3cc(NC(=O)c4cc([N+](=O)[O-])cc([N+](=O)[O-])c4)ccc3o2)cc1` has an inhibition [1] of 2.33%, an inhibition [2] of 1.19% and an inhibition [3] of 2.3%.
`COc1cc2c(OC)cccc2cc1CNCCCCCCNCc1cc2cccc(OC)c2cc1OC` was tested, and the inhibition [1] was 0.11%, the inhibition [2] was 6.08% and the inhibition [3] was -0.11%.
For `COc1ccc(C(=O)COc2cccc(/C=C/C(=O)O)c2)cc1OC`, the inhibition [1] was 0.26%, the inhibition [2] was 0.15% and the inhibition [3] was -0.23%.
With `Cc1cccc2nc(-c3cccc(-c4cccc(NC(=O)C5CC(=O)Nc6ccccc65)c4)c3)[nH]c12` (stereo not drawn) the inhibition [1] was 4.88%, the inhibition [2] was -1.8% and the inhibition [3] was 5.82%.
`CC(C)NCc1ccc(-c2cccc(NC(=O)c3cccc(C#N)c3)c2)cc1` showed an inhibition [1] of 2.87%, an inhibition [2] of 2.38% and an inhibition [3] of -2.27%.
Work on `CCc1ccc(NC(=O)N(CCCN2CCN(C)CC2)Cc2csc(-c3ccc(CNCc4ccccc4)cc3)n2)cc1` yielded an inhibition [1] of -1.59%, an inhibition [2] of -0.93% and an inhibition [3] of 3.09%.
`CN1CCN(c2ccnc3ccc(NC(=O)c4ccc(Cl)c(Cl)c4)cc23)CC1` was tested, and the inhibition [1] was -1.88%, the inhibition [2] was 0.68% and the inhibition [3] was 0.97%.
With `COc1ccc(C2CC(=O)C3=C(C2)NC(C)=C(C(=O)OC2CCCC2)C3c2cccc(O)c2)cc1` (stereo not drawn) the inhibition [1] was 0.09%, the inhibition [2] was 0.95% and the inhibition [3] was -0.53%.
`O=C(c1cccc(-c2noc(C(F)(F)F)n2)c1)N1CCN(c2ccncc2)CC1` gave an inhibition [1] of 11.1%, an inhibition [2] of 10.9% and an inhibition [3] of 10.8%.
In the case of `O=C(NCc1cccc(F)c1)Nc1ccc(-c2ccc(-c3nc4cc(C(F)(F)F)ccc4[nH]3)cc2)cc1`, the inhibition [1] was 0.8%, the inhibition [2] was -0.45% and the inhibition [3] was 1.77%.
`O=C(NCc1ccc(Cl)cc1)c1ccc(C(=O)NCC2CCCN2CC2CCCCC2)cc1` (stereo not drawn) gave an inhibition [1] of 2.97%, an inhibition [2] of 1.54% and an inhibition [3] of 1.14%.
Compound `COc1ccc(CNC(=O)Nc2cc3cc(-c4ccc(CN(C)C)cc4)ccc3n3c(C)nnc23)cc1` has an inhibition [1] of 4.84%, an inhibition [2] of 2.93% and an inhibition [3] of 3.32%.
Work on `COc1cccc(N(CCCN2C(=O)c3cccc4cccc(c34)C2=O)C(=O)c2ccccc2C)c1` yielded an inhibition [1] of 5.96%, an inhibition [2] of 7.4% and an inhibition [3] of 0.69%.
